# Measured values: publication PMC4336329 (PLoS ONE, 2015)
# About 14,000 (4.5%) of roughly 310,000 compounds showed an effect of 50% or more. Effects have a minus sign here. What follows is part of a selection rich in strong results, with near analogues and random picks from the rest.
# Molecular target: human ether-à-go-go-related gene (hERG) potassium channel (human, UniProt Q12809)
# Experiment: primary screen, population patch clamp on CHO cells stably expressing hERG; higher = less effect of the substance
# 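Further: peak tail current of the secondary pulse compared with the same well before compound.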
# human ether-à-go-go-related gene (hERG) potassium channel, sequence (Q12809 whole entry, looked up): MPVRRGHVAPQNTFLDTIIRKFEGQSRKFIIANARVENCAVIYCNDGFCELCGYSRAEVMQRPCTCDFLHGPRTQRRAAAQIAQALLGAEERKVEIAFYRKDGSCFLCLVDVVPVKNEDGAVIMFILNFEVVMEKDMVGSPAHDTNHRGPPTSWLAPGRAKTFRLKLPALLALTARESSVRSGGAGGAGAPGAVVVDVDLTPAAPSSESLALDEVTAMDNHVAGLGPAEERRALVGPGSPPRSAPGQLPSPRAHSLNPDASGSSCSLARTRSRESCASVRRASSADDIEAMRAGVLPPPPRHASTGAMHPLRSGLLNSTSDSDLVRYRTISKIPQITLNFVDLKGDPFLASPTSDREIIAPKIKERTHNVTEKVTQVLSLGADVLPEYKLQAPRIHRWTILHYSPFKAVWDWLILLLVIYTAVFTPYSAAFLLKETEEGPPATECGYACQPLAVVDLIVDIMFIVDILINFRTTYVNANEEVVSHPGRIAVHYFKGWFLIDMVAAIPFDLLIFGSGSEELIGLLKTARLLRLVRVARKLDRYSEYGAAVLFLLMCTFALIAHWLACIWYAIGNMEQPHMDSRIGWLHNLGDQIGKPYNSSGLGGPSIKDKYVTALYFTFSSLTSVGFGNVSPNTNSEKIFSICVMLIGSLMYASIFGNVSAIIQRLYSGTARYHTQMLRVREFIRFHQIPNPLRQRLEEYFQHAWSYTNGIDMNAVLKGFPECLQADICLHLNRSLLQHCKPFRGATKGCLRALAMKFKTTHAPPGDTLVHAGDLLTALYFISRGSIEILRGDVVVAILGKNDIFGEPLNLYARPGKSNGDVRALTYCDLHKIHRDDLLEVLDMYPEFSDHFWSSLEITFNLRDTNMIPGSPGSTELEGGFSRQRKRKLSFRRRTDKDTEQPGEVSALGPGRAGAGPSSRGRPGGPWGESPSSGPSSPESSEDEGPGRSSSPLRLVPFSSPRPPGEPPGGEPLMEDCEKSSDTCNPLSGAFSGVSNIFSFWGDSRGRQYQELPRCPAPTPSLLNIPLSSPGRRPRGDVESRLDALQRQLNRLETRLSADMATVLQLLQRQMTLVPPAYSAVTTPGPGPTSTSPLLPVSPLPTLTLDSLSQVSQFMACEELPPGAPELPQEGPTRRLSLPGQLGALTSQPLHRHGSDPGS
row,Compound,"hERG current change (%, negative = inhibition) at 10uM"
1,CCOc1ccc(C(=O)O/N=C(\N)c2ccc([N+](=O)[O-])cc2)cc1OCC,-6.93%
2,O=C(CSc1nnc(COc2ccc(Cl)cc2)o1)N1CCN(c2ccccc2)CC1,-1.37%
3,CC(=O)OC(C(=O)Nc1nccs1)c1ccccc1 (stereo not drawn),2.26%
4,Cc1ccc(OCCC(=O)Nc2ccc(S(=O)(=O)Nc3cc(C)nc(C)n3)cc2)cc1,1.18%
5,CC(=O)C1=C(O)C(=O)N(c2cccc(Br)c2)C1c1ccc(Br)cc1 (stereo not drawn),15.8%
6,CCOc1ccc(C(C)=O)cc1CSc1nc(C)cc(C)n1,-6.21%
7,CCOC(=O)N1CCN(S(=O)(=O)/C=C/c2ccccc2)CC1,-17.5%
8,CCOc1ccc(N2C(=O)CC(NCCNc3ccc(C(=O)c4cccs4)cc3)C2=O)cc1 (stereo not drawn),-71.5%
9,O=C(O)CCC(=O)N1CCN(c2ccc(C(=O)c3ccc(F)cc3)cc2)CC1,0.927%
10,CCCCc1nc(NCCO)c(C#N)c2c1CCCC2,-15.7%
11,COc1ccc(NC(=O)CN2CCCN(S(=O)(=O)c3ccc(F)cc3)CC2)c(OC)c1,-54.6%
12,O=C1CN(c2nnnn2-c2ccccc2)CCN1,-6.89%
13,CC(=O)/C(C(=N)N1CCN(C(c2ccccc2)c2ccccc2)CC1)=C(\C)O,8.3%
14,Cc1cc(C)cc(NC(=O)c2ccc(S(=O)(=O)C(F)F)cc2)c1,-29.7%
15,CCN1CCc2c(sc(NC(=O)c3ccc(S(=O)(=O)N4CC(C)OC(C)C4)cc3)c2C(N)=O)C1 (stereo not drawn),-54.5%
16,COCCCN1CCN(c2nnc3n2-c2sc(Br)cc2C(c2ccccc2Cl)=NC3)CC1.CS(=O)(=O)O,-47.7%
17,CC(C)C(=O)N1CCN(c2ccccc2NC(=S)NC(=O)Cc2ccccc2)CC1,-4.92%
18,COc1cc(C#N)ccc1OCC(=O)Nc1cccc(S(=O)(=O)N2CCCC2)c1,-44.4%
19,COCCNC(=O)CN1CCC(NC(=O)Nc2ccccc2)CC1,-8.21%
20,COc1cccc(NC(=S)NCCc2ccccn2)c1,7.98%
21,Cc1nn(C)c(Cl)c1CN1CCCC(CO)(Cc2ccccc2)C1 (stereo not drawn),-6.66%
22,CCCn1c(N2CCN(S(=O)(=O)Cc3ccccc3)CC2)nc2ccccc21,4.46%
23,CCCCN(C)C(=O)c1nc2ccccn2c1CN1CCC[C@H]1CO,3.21%
24,CC1(C)CC(=O)C2=C(C1)N(CC1CCCO1)C(=O)C2(NC(=O)c1cccnc1)C(F)(F)F (stereo not drawn),9.64%

row,Compound,"hERG current change (%, negative = inhibition) at 10uM"
1,CN(CC1CCCCO1)C(=O)c1cc(COc2ccc(F)cc2Cl)on1 (stereo not drawn),-87.1%
2,O=C(CCC(=O)N1CCN(S(=O)(=O)c2ccc(Cl)cc2)CC1)NC1CCCc2ccccc21 (stereo not drawn),-52.6%
3,CNC(=O)c1ccc(-c2cc(C(F)(F)F)nn2C)s1,17.6%
4,O=C1CC(c2ccccc2Cl)CC(O)=C1C=Nc1ccccc1 (stereo not drawn),0.512%
5,COc1cccc(OCc2cc(C(=O)N(C)Cc3nc4ccccc4[nH]3)no2)c1,-37.1%
6,Cc1ccc(NC(=O)CC(=O)Nc2ccc(C)c(C)c2)cc1C,11.7%
7,O=C(Nc1nnc(-c2cccs2)o1)C1CC1,3.93%
8,O=C(CSc1nnc2ccccn12)NCc1ccco1,22.3%
9,Cc1cc(C)nc(SCc2nnc(SCC(=O)NCc3ccco3)n2-c2ccccc2)n1,-14.5%
10,CCOP(=O)(OCC)C(NC(=O)c1cccs1)c1ccccc1 (stereo not drawn),23.5%
11,O=C(CCN1CCCCO1)N1CCCC(Nc2cccc(F)c2)C1 (stereo not drawn),14%
12,COC(=O)c1cc(C(=O)N2CCOCC2)cc([N+](=O)[O-])c1,21.7%
13,CCc1ccc(C(C)NC(=O)/C(C#N)=C\c2cn[nH]c2-c2ccccc2)cc1 (stereo not drawn),-1.91%
14,COc1ccc(CCN(C)Cc2ccc(F)cc2F)cc1OC,-0.788%
15,COC1CCN(C(=O)CC2C(=O)NCCN2CC(C)(C)C)CC1 (stereo not drawn),18.5%
16,O=C(CN1CCCCCC1)Nc1ccc(F)c(F)c1.O=C(O)C(=O)O,-22.4%
17,Cc1cc(N2CCOCC2)n2cc(-c3ccccc3)nc2n1,-50.1%
18,O=C(c1ccccc1)N1CCN(c2ncnc3c2cnn3-c2ccccc2)CC1,-18%
19,Cc1cccc(OCc2n[nH]c(=S)n2Cc2ccccc2)c1,11.8%
20,CCN(CC)CCNc1nc(-c2ccccc2)c2c(c1C#N)CC(C)(C)OC2,-66.4%
21,CN(C)/C=N/C(=S)Nc1cc(Cl)cc(Cl)c1,27.2%
22,CCOc1ccc(OCC(=O)OCC(=O)N2CCN(C(=O)c3ccco3)CC2)cc1,-21.9%
23,CN(CCO)C(=O)c1cccc2c1-c1ccccc1C2=O,4.12%
24,COC(=O)c1cccc(CSc2nnc(-c3ccco3)n2-c2ccccc2)c1,-33.9%

row,Compound,"hERG current change (%, negative = inhibition) at 10uM"
1,COc1cccc(C(=O)C2CCCN(Cc3cn(CC(N)=O)c4ccccc34)C2)c1 (stereo not drawn),-53%
2,Cc1cccc(NCc2nc3ccccc3n2Cc2ccccc2)c1,-13.1%
3,O=C(CCN1CCN(C(=O)c2ccccc2)CC1)c1ccc(Br)cc1,-29.5%
4,COc1ccc(N2CCN(CCCNC(=S)Nc3c(C)cccc3C)CC2)cc1,-52.4%
5,O=C(O)[C@H]1CCCC[C@H]1C(=O)Nc1ccc(Nc2ccccc2)cc1,4.15%
6,Brc1ccccc1OCCCCN1CCCCC1,-39.1%
7,Cn1nnnc1Sc1ncnc2scc(-c3ccccc3Br)c12,-4.66%
8,CC(C)c1ccc(Nc2nnc(SCC(=O)Nc3ncc(S(=O)(=O)c4ccc([N+](=O)[O-])cc4)s3)s2)cc1,13.8%
9,CC(=O)N1CCOc2ccc(S(=O)(=O)N3CCCCC3)cc21,11.6%
10,Cc1ccc(Sc2c([N+](=O)[O-])ncn2C)cc1,3.39%
11,CCOC(=O)C1C(=O)C=C(c2ccc(Br)cc2)CC1c1ccco1 (stereo not drawn),-23.2%
12,CC(C)CN1CCC(=O)N(CCOc2ccccc2)CC1,13.1%
13,CC1(C(=O)N2CCN(c3ccc([N+](=O)[O-])cc3)CC2)CC1(Cl)Cl (stereo not drawn),-72.7%
14,CN(CC(=O)N1CCN(c2ccccn2)CC1)S(=O)(=O)c1cccc2nsnc12,-23.6%
15,COc1cccc(OC)c1C(=O)OCC(=O)N(C)c1ccccc1,7.96%
16,CCOc1cccc(CN2CCN(CCCc3ccccc3)C(CCO)C2)c1O (stereo not drawn),-76.3%
17,O=C(CNC(=O)c1ccccc1)OCc1cccc(Br)c1,-17.8%
18,CN(C)CCCN(C(=O)COc1ccccc1)c1nc2c(F)cccc2s1.Cl,-81.2%
19,Cl.Nc1nc(N2CCN(C/C=C/c3ccccc3)CC2)nc2ccccc12,-67.7%
20,CCN(CC)S(=O)(=O)c1cc(NC(=O)COc2ccc(C#N)cc2OC)ccc1C,-38.1%
21,OCC1(CCOc2ccccc2)CCN(Cc2cc(Cl)ccc2O)CC1,-24.7%
22,CCc1ccc(-c2nc(CN3CCC(C(=O)N4CCN(c5ccccc5)CC4)CC3)c(C)o2)cc1,-71.3%
23,COc1ccc(NC(=O)CN(C)S(=O)(=O)c2cccc3nsnc23)cc1OC,-10.3%
24,COc1ccc(-n2c3c(cc(C(=O)NNc4ccccc4C)c2=O)C(=O)CC(C)(C)C3)cc1,17.7%

row,Compound,"hERG current change (%, negative = inhibition) at 10uM"
1,O=C(CN1CCN(Cc2ccccc2F)CC1)Nc1ccccc1Cl,-27.6%
2,Cc1ccc(NC(=O)C2CCCN(C(=O)c3ccc(Cl)cc3)C2)c(C)c1 (stereo not drawn),-59%
3,CCOc1ccc(C2=CSC3=NCCN23)cc1[N+](=O)[O-],-75.5%
4,COc1ccc(S(=O)(=O)N2CCN(c3ccc(C)cc3C)CC2)cc1OC,5.72%
5,COc1ccc(/C=C/C2=NN(C)C(=O)CC2)cc1,13.4%
6,CC(=O)c1ccc(N2CCN(C(=O)/C=C/c3ccc4ccccc4n3)CC2)cc1,-54.4%
7,CC(=O)CSc1nnc(-c2ccco2)n1-c1ccccc1,-11.7%
8,COC(=O)[C@@]1(Cc2ccc(F)cc2)[C@H]2c3cc(C(=O)N4CCCC4)n(CCO)c3C[C@H]2CN1C(=O)c1ccccc1,-51.4%
9,Cn1ncc(Cl)c1C(=O)N1CCc2ccccc21,-13.9%
10,Cc1ccc(OCCNC(=O)c2cccc(S(=O)(=O)N3CCN(C)CC3)c2)cc1,-16.6%
11,NS(=O)(=O)c1ccc(CNC(=S)NCc2ccc(F)cc2)cc1,9.61%
12,COc1ccc(C)cc1S(=O)(=O)N(C)CC(=O)N1CCC(C)CC1,22.8%
13,CC1CN(CC(O)COc2ccccc2C(C)(C)C)CC(C)O1.Cl (stereo not drawn),-10.1%
14,Cc1ccc(S(=O)(=O)NCCC2(C(C)C)CCOC(C)(C)C2)cc1 (stereo not drawn),-17.9%
15,CN(Cc1ccc(F)cc1)C(=O)c1cc(COc2ccc(F)cc2F)on1,1.65%
16,Cc1ccc(OCCSc2nnc(NC(=O)c3ccco3)s2)cc1,-1.66%
17,CCCCCNC(=O)Cc1ccc(S(=O)(=O)N2CCOCC2)s1,-5.94%
18,COc1ccc(-c2[nH]ncc2CN2CCC(OCc3ccccn3)CC2)c(F)c1,-31.1%
19,CC(Nc1ccccc1CO)C(=O)Nc1cccc(Cl)c1Cl (stereo not drawn),5.35%
20,CCOc1ccc2nc(N3CCC(C(=O)Nc4nnc(CC)s4)CC3)sc2c1,11.9%
21,CCCN1CCN(C(c2cc3cc(OCC)ccc3[nH]c2=O)c2nnnn2C2CCCCC2)CC1 (stereo not drawn),-46.4%
